HP1b binding inh = blocks HP1-beta chromodomain binding to methylated histone tails | P83916 | AlphaScreen HP1-beta / biotin-H3K9me3 peptide binding | Potency, µM (series often up to 114 µM), for inactives: top-dose activity change, negative = inhibition, most hits filed as inhibitors | actives 0.56% (n = 390,000) | AID 540317; further: nearly all actives have a fitted effect of over 70% in size
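HP1-beta protein (50 nM final) preincubated 30 min at room temperature with biotinylated H3(1-18)K9me3 peptide (50 nM) in PBS pH 7.4, 0.01% Tween-20, then compound added for 30 min. AlphaScreen streptavidin donor/nickel chelate acceptor beads (10 ug/mL final), 30 min dark, luminescence read.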
Sfp PPTase inh = inhibitors of Bacillus subtilis Sfp phosphopantetheinyl transferase | Q9F4F7 | Biochemical Sfp PPTase activity, qHTS | Potency, µM, without a hit: largest response in the series, negative = inhibition, usual class: inhibitors | actives 3.5% (n = 310,000) | AID 1490;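 further: the enzyme is Sfp with the accession as filed and its product quenches rhodamine fluorescence; 0% = enzyme reaction without inhibitor and -100% = no enzyme wells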
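With Hepes-Na pH 7.6 buffer containing 10 mM MgCl2, Sfp (15 nM) modified BHQ-2-YbbR (12.5 uM) using rhodamine-CoA (5 uM). Two reads 30 minutes apart at 525/598 nm yielded each well's rate.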
PLK1 PBD inh = inhibitors of human PLK1 polo-box domain binding | actives 2.8% (n = 360,000) | P53350 | Plk1 PBD binding of FITC phosphopeptide, fluorescence polarization | Potency, µM, for the others: max response, negative = inhibition, most hits filed as inhibitors; further: series mostly up to about 57 µM; on the % scale 0 is the no-effect control and ±100 the full control effect; nearly all actives have a fitted effect of over 65% in size
BAZ2B block = BAZ2B (human) inhibition; AlphaScreen BAZ2B-H3K14Ac peptide displacement; Potency, µM (highest dose often 114 µM), for the others: top-dose activity change, negative = inhibition, actives largely listed as inhibitors; actives 4.4% (n = 360,000); Q9UIF8; further: on the % scale 0 is the no-effect control and ±100 the full control effect; nearly all actives have a fitted effect of over 60% in size
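BAZ2B (50 nM) with biotin-H3(5-23)K14Ac peptide (50 nM) in PBS pH 7.4, 0.01% Tween-20, preformed 30 min, then compound 30 min at room temperature; top concentration 110uM. AlphaScreen streptavidin donor/nickel chelate acceptor beads (10 ug/mL final), 20 min dark, signal read.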
JMJD2A Tudor = blocks the human JMJD2A Tudor domain; O75164; AlphaScreen JMJD2A-Tudor / H3K4me3 peptide binding; Potency, µM (titrated, usually from 114 µM), for inactives: at the top dose activity change, negative = inhibition, usual class: inhibitors; actives 4.4% (n = 390,000); further: on the % scale 0 is the no-effect control and ±100 the full control effect; nearly all actives have a fitted effect of over 50% in size
G9a block = G9a (human) methyltransferase inhibition. Q96KQ7. G9a H3K9 monomethylation, AlphaScreen, 2 h. Potency, µM (doses to about 102 µM), inactives show at the top dose activity, negative = inhibition, actives largely listed as inhibitors. actives 8.8% (n = 350,000). AID 504332; further: on the % scale 0 is the no-effect control and ±100 the full control effect; nearly all actives have a fitted effect of over 75% in size
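Chemiluminescent proximity detection of H3K9 monomethylation, read after 10 min bead incubation in the dark. Reaction: 20 nM G9a, 500 nM biotin-H3K9 peptide, 20 uM SAM cofactor, 2 h, room temperature, following 15 min enzyme-compound preincubation.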
Numbers without * were called inactive; ? = inconclusive; . = not tested or not shown; [ ] = another dose, or the depositor's remark. Shown are actives, neighbours in structure and some others; about 12% of the full set was active somewhere. The call rests on the fitted dose curve; in most records, active means well fitted curve in the direction sought with a large enough effect; inconclusive means small, poorly fitted or top-dose-only effect, or another doubt; inactive means no such curve, though single readings can be large; an effect the other way counts as inactive or inconclusive. Potency means the concentration at half of the fitted maximal effect.

SMILES	HP1b binding inh	Sfp PPTase inh	PLK1 PBD inh	BAZ2B block	JMJD2A Tudor	G9a block
COc1ccc(-c2nnc(SCC(=O)c3cccs3)n2-c2ccc(Cl)cc2)cc1	39%	-13%	-6%	-8%	-10%	?
COc1ccc(C(=O)NCc2ccco2)cc1S(=O)(=O)NC1CC1	41%	.	1%	2%	-10%	10%[2.33 µM]
COc1ccccc1CN1CC2(CCN(C(=O)c3cnccn3)CC2)C1	.	20%	.	.	.	-8%[12.7 µM]
COc1ccc2nc(N=Nc3ccc(O)c4ccccc34)sc2c1	?	-4%	3%	2.8µM*	?	3.2µM*
N#Cc1nc(-c2ccccc2Cl)oc1NCc1ccco1	-30%	-13%	-8%	50µM*	?	?
CCOC(=O)C1CCCN(CC(=O)Nc2cccc(C(C)=O)c2)C1 (stereo not given)	?	?	-4%	50µM*	22µM*	18µM*
COc1cccc(CNS(=O)(=O)c2cnc(N)nc2)c1	11%[57 µM]	.	.	-2%	-12%	-36%[59 µM]
COc1cccc(C(=O)Nc2cc(-c3cn4cccnc4n3)ccc2C)c1	26%	16%	2%	-19%	1%	32µM*
CCOC(=O)c1c(CC(C)C)csc1N	17%	2%	?	?	-14%	40µM*
CCc1noc(C)c1C(=O)NNC(=O)c1cc(OC)c(OC)c(OC)c1	29%	.	-2%	3%	1%	6.3µM*
Cc1ccc(N(CC(=O)NC2CCCCC2)S(=O)(=O)c2c(C)noc2C)cc1	56%	23%	-5%	11%	-9%	-15%
COc1ccc(CN(Cc2ccccc2)C(=O)COC(C)=O)cc1COc1ccc(NC(C)=O)cc1	9%	.	.	.	-31%	.
COC(c1ccccc1)c1nc2ccccc2[nH]c1=O (stereo not given)	17%	13%	1%	10%	-6%	-9%[2.33 µM]
CC(C)c1ccc(S(=O)(=O)N2CCC(C(=O)NCc3ccco3)CC2)cc1	-3%	.	-7%	2%	-18%	?
Cn1nc(C(F)(F)F)c2cc(C(=O)O)sc21	21%	7%	-17%	-8%	-3%[11.4 µM]	3%
CC[n+]1c(/C=C2\C=C(C)CC(C)(C)C2)sc2ccccc21	-35%	11µM*	21µM*	56µM*	40µM*	?
CCN1C(=O)/C(=C\c2ccc(-c3cccc(C(=O)OC)c3)o2)SC1=Nc1ccc(C(=O)O)cc1	.	-28%	.	-36%	.	.
Cc1nn(-c2ccccc2)c(/N=C/c2ccc(O)cc2)c1-c1ccccc1	34%	11%	-10%	8%	1%	13%[59 µM]
Clc1ccc(-c2csc(N/N=C/c3cccnc3)n2)c(Cl)c1	157%	?	-7%	?	?	?
COC(Cc1nnc(SC)n1-c1ccc(Cl)cc1)OC	4%	9%	-5%	5%	-16%	14%
O=C(COc1ccccc1)Nc1cc(S(=O)(=O)N2CCOCC2)ccc1N1CCCC1	12%	.	-7%	-5%	-18%	?
Cc1nnc(SCCN2CCOCC2)n1C	?	?	-3%	?	1µM*	35µM*
CC1(C)C2CCC(CN=C(N)CSS(=O)(=O)O)C1C2 (stereo not given)	.	.	4.7µM*	.	.	.
C=CCOc1ccccc1CNc1ccc2[nH]c(=O)[nH]c2c1	?	-6%	-7%	56µM*	?	28µM*
COc1ccc(NC(=O)Cc2nnc(SCC(=O)Nc3nccs3)n2C)cc1	19%	8%	-4%	-11%	?	12%
SMILES	HP1b binding inh	Sfp PPTase inh	PLK1 PBD inh	BAZ2B block	JMJD2A Tudor	G9a block
COc1cccc(C(=O)NC(c2ccc(Cl)cc2)c2cc(Cl)c3cccnc3c2O)c1 (stereo not given)	8%	.	.	5%	-1%	18%[59 µM]
O=C(CCc1nnc2ccc(NCc3ccco3)nn12)N1CCN(c2ccccc2)CC1	-23%	3%	19µM*	50µM*	40µM*	-16%
Cc1cccc(NC(=O)C2C3C=CC(O3)C2C(=O)O)c1C (stereo not given)	47%	-8%	4%	-5%	-32%	35µM*
Fc1cc(F)cc(-c2oncc2-c2nnnn2-c2ccccc2)c1	3%	27%	?	3%	79µM*	7%[59 µM]
Cc1cc(C)n(C(C)CNS(=O)(=O)c2ccc(Cl)cc2)n1 (stereo not given)	-12%	-8%	-13%	-1%	-16%	8%
O=C(O)[C@@H](O)[C@@H](O)[C@H](O)[C@H](O)CO	.	-16%	.	.	.	24%[59 µM]
CCc1ccc2oc(C(=O)Nc3nc(-c4ccc(F)cc4)ns3)c(C)c2c1	49%	.	.	-6%	-16%	-21%[59 µM]
CC1CCN(c2nc3ccc(C(=O)N4CCN(Cc5ccccc5)CC4)cc3s2)CC1	2%	-8%	-2%	-9%	?	71µM*
CCOC(=O)C1=C(CN2CCN(c3ccc(C)cc3C)CC2)NC(=O)NC1c1ccc(OC)cc1 (stereo not given)	-3%	.	.	-30%	-30%	-38%[59 µM]
Cc1occc1C(=O)n1nnc2ccccc21	42%	32µM*	?	3%	-7%	?
COc1ccc(CNC(=O)C2Cc3c(-c4ccc5c(c4)OCO5)ccnc3O2)cc1OC (stereo not given)	.	.	-3%	.	.	.
CC(=O)n1c(=O)c2ccccc2c(=O)n1-c1ccccc1	30%	25%	13µM*	1%	4%	-45%
COc1ccccc1/C=C1\SC(=S)N(NS(=O)(=O)c2ccc(C)cc2)C1=O	-18%	-15%	27µM*	50µM*	?	?
Cc1ccc(-n2c(C)cc(C=C3C(=O)N(C)C(=O)N(C)C3=O)c2C)cc1	6%	.	-12%	.	-10%	.
CNC(=S)N(CCc1c(C)[nH]c2ccccc12)Cc1cc(OC)c(OC)c(OC)c1	-1%	-1%	-5%	45µM*	?	?
COc1ccccc1N1CCN(C(=O)CN2C(=O)COc3ccc(S(=O)(=O)N4CCOCC4)cc32)CC1	26%	.	.	-6%	-11%	-31%[59 µM]
Cc1c(C(=O)O)sc2nc(/C=C/c3ccccc3OC(F)F)[nH]c(=O)c12	?	?	-24%	71µM*	16µM*	?
COc1ccccc1NC(=O)C1CCN(S(=O)(=O)c2ccc3[nH]c4c(c3c2)CCCCC4)CC1	37%	.	.	-11%	-30%	3.5µM*
CC(C)(C)OC(=O)NCc1nnc(-c2cc3ccccc3[nH]2)o1	.	.	.	.	-12%	.
NC(=O)CC[C@@H]1NC(=O)[C@@H]2CCCN2C(=O)c2cc([N+](=O)[O-])cc(I)c2NCCC[C@@H](C(N)=O)NC1=O	54%	5%	-5%	-11%	-18%	45µM*

Screening results (PubChem)
